Consider 28 compounds from PubChem BioAssay.

The test can be described thus: JC-1 mitochondrial signal, unstimulated HepG2 cells – cell-based, JC-1 fluorescence, 24 h, 100 nL compound, profiling panel (AID 1167). Further: test concentration not given here. The conditions noted are these: HepG2 mitochondrial potential, higher = more signal.
As for `CO[C@H]1COC(=O)CC=C[C@H](C)[C@H](OC)COC(=O)[C@@H](C)NC(=O)CC=C[C@@H]1C`, the z-score was -0.66.
For `CCOC(=O)[C@H](Cc1ccccc1)NC(=O)CCC1CC(OC(=O)NCCc2ccc(F)cc2)CC2(CCCC(COC(=O)NCc3cccc(C(F)(F)F)c3)O2)O1` (stereo partly drawn) the value was 0.502; for `CCOC(=O)NN=C1C[C@@H](O)[C@@H](O)[C@@H]2[C@@H]3C(=O)N(c4ccc(F)cc4F)C(=O)[C@@H]3CC[C@H]12`, 1.11; for `C[C@]12CCC3c4ccc(OCC5CO5)cc4CCC3C1CC[C@@H]2O` (stereo partly drawn), 1.15.
Next, `CCOC(=O)CCN1C(=O)[C@H]2[C@H]3[C@H](O)[C@H](O)CC(=NOCC=C(C)CCC=C(C)C)[C@@H]3CC[C@H]2C1=O`: -0.651.
For `CCOC(=O)[C@H](Cc1ccccc1)NC(=O)CCC1CC(OC(=O)NCc2cccc3ccccc23)CC2(CCCC(COC(=O)NCCOc3ccccc3)O2)O1` (stereo partly drawn) the value was 0.161; for `CCOC(=O)[C@H](Cc1ccccc1)NC(=O)CCC1CC(OC(=O)NCc2ccc3c(c2)OCO3)CC2(CCCC(COC(=O)NCCc3ccc(Cl)cc3)O2)O1` (stereo partly drawn), 0.783.
For the compound `O=C(NN=C1C[C@@H](O)[C@@H](O)[C@@H]2[C@@H]3C(=O)N(Cc4ccccc4)C(=O)[C@@H]3CC[C@H]12)OCc1ccccc1`, the z-score is 0.846.
Next, `C[C@@H]1CC[C@H]2C(=O)O[C@@H](CN=[N+]=[N-])CN2[C@H]1c1ccc(Br)cc1`: -2.08; `COC(=O)CC=C[C@@H](C)[C@@H](C=NOC[C@@H](O)[C@H]1O[C@@H]2OC(C)(C)O[C@@H]2[C@H]1O)OC`: 0.103; `CC(CCN1CCCc2nc(C)c(C)cc21)=NO[C@H](C)c1cn([C@@H]2COC[C@H]2O)nn1`: 0.219.
Consider `CC(C)(C)N1C(=O)[C@H]2[C@H]3[C@H](O)[C@H](O)CC(=NNC(=O)OCc4ccccc4)[C@@H]3CC[C@H]2C1=O`, for which the z-score is -0.813.
Turning to `COc1cccc([C@H]2Oc3ccc(OC)cc3C(=NO[C@@H](C)c3cc(-c4c(C)cc(C)cc4C)no3)[C@@H]2O)c1`, the z-score is -2.54.
In the case of `O=C1C2=CC[C@H]3C(=O)N(C[C@@H]4CCCO4)C(=O)[C@H]3[C@H]2[C@H](O)[C@@H]2O[C@H]12`, the z-score is -0.549.
For `CCOC(=O)[C@H](Cc1ccccc1)NC(=O)CCC1CC(OC(=O)NCc2cccc3ccccc23)CC2(CCCC(COC(=O)NCCc3ccc(Cl)cc3)O2)O1` (stereo partly drawn) the value was -0.114.
Next, `COC(=O)[C@H](C)NC(=O)CCC1CC(OC(=O)NCc2cccc3ccccc23)CC2(CCCC(COC(=O)NCc3cccc(C(F)(F)F)c3)O2)O1` (stereo partly drawn): -0.707; `COC(=O)[C@H](C)NC(=O)CCC1CC(OC(=O)NCc2cccc3ccccc23)CC2(CCCC(COC(=O)NCCOc3ccccc3)O2)O1` (stereo partly drawn): -0.234; `CCOC(=O)CCN1C(=O)[C@H]2[C@H]3[C@H](O)[C@H](O)CC(=O)[C@@H]3CC[C@H]2C1=O`: -0.385.
For `C#CCCCON=C1[C@H]2CCn3c(=O)n(Cc4cc5c(cc4Cl)OCO5)c(=O)n3[C@H]2[C@H](O)[C@@H]2O[C@H]12` the value was -0.663; for `COC(=O)[C@H](C)NC(=O)CCC1CC(OC(=O)NCCc2ccc(F)cc2)CC2(CCCC(COC(=O)NCCc3ccccc3OC)O2)O1` (stereo partly drawn), 0.15; for `CCOC(=O)[C@H](Cc1ccccc1)NC(=O)CCC1CC(OC(=O)NCc2ccc3c(c2)OCO3)CC2(CCCC(COC(=O)NCCOc3ccccc3)O2)O1` (stereo partly drawn), 2.45.
With `CCOC(=O)CCN1C(=O)[C@H]2[C@H]3[C@H](O)[C@H](O)CC(=NNC(=O)OCC)[C@H]3CC[C@H]2C1=O`, the z-score was -0.357.
Next, `CCN1C(=O)[C@H]2[C@H]3[C@H](O)[C@H](O)CC(=NOCC[C@@H]4C=C[C@H](OC(C)=O)[C@@H](COC(C)=O)O4)[C@@H]3CC[C@H]2C1=O`: -0.301; `O=C1C2=CC[C@H]3C(=O)N(c4ccc(F)cc4F)C(=O)[C@H]3[C@H]2[C@H](O)[C@@H]2O[C@H]12`: -0.276.
Next, `COc1ccc(O[C@H]2C=C[C@@H](c3ccccc3)O[C@@H]2COC(=O)CCC(C)=NOC[C@@H](O)COCc2ccco2)cc1`: -0.918.
For `O=C1C[C@@H](O)[C@@H](O)[C@@H]2[C@@H]3C(=O)N(C4CCCCC4)C(=O)[C@@H]3CC[C@@H]12` the value was 0.0325; for `CC(CCC(=O)OC[C@H]1O[C@H](C#Cc2ccccc2)C=C[C@@H]1Oc1ccc(C)cc1)=NOC[C@@H](C)[C@H](OCc1ccccc1)C(C)C`, -0.043.
In the case of `CC(C)CON=C1C[C@@H](O)[C@@H](O)[C@@H]2[C@@H]3C(=O)N([C@@H](C)c4ccccc4)C(=O)[C@@H]3CC[C@@H]12`, the z-score was -0.889.
